We go through 13 compounds from PubChem BioAssay (Tox21).

Records with an inconclusive call do not appear. A number with no mark means an inactive call. Active and inactive are the calls of the source. Unless noted, the call rests on the fitted dose curve; in most records, active means well fitted curve in the direction sought with a large enough effect in the repeat runs; inconclusive means weak or mixed curves; inactive means no such curve, though single readings can be large; an effect the other way counts as inactive or inconclusive.

Experiment [1] in a line: qHTS assay to identify small molecule antagonists of the glucocorticoid receptor (GR) signaling pathway - cell viability counter screen (AID 720693; further: nearly all actives have a fitted effect of over 55% in size). (In general: Quantitative high-throughput screening tests each substance at several concentrations.)
The nature of experiment [2]: qHTS assay for identifying genotoxic compounds that show differential cytotoxicity against isogenic chicken DT40 cell lines with known DNA damage response pathways - wild type cell line (AID 743012). Further: nearly all actives have a fitted effect of over 60% in size. Further: potency means the concentration at half of the fitted maximal effect. In outline:
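Viability of DNA repair-proficient chicken DT40 cells was assessed by CellTiter-Glo luminescence following 40 h compound exposure at 37 C/5% CO2.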

Experiment [3] in a line: qHTS assay for identifying genotoxic compounds that show differential cytotoxicity against isogenic chicken DT40 cell lines with known DNA damage response pathways - Rev3 mutant cell line (AID 743014). Further: nearly all actives have a fitted effect of over 55% in size. Further: potency means the concentration at half of the fitted maximal effect.
A short description of experiment [4]: qHTS assay for identifying genotoxic compounds that show differential cytotoxicity against isogenic chicken DT40 cell lines with known DNA damage response pathways - Rad54/Ku70 mutant cell line (AID 743015). Further: nearly all actives have a fitted effect of over 60% in size. Further: potency means the concentration at half of the fitted maximal effect.
Experiment [5] is described as follows: qHTS assay to identify small molecule antagonists of the androgen receptor (AR) signaling pathway - cell viability counter screen (AID 743033; further: nearly all actives have a fitted effect of over 45% in size).
A short description of experiment [6]: qHTS assay to identify small molecule antagonists of the androgen receptor (AR) signaling pathway using the MDA cell line - cell viability counter screen (AID 743041; further: nearly all actives have a fitted effect of over 45% in size). The essentials:
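Using the breast carcinoma line MDA-kb2 AR-luc, test chemicals were co-incubated with R1881 for 16 h; CellTiter-Fluor reagent, added at 15.5 h, provided a fluorescence measure of live cells.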

A short description of experiment [7]: qHTS assay to identify small molecule antagonists of the thyroid receptor (TR) signaling pathway - cell viability counter screen (AID 743064). Further: nearly all actives have a fitted effect of over 50% in size. In outline: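 Counter screen for cytotoxicity: compound plus T3 (1 nM final) on GH3.TRE-Luc cells, 23.5 h at 37 °C, then fluorescence viability readout with CellTiter-Fluor.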
A short description of experiment [8]: qHTS assay to identify small molecule antagonists of the thyroid receptor (TR) signaling pathway (AID 743065). Further: series mostly up to about 70 µM; nearly all actives have a fitted effect of over 55% in size. In outline: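 Antagonism measured as loss of luciferase signal in GH3 cells stably carrying a TRE-luciferase reporter, co-treated with compound and T3 (1 nM final) for 23.5 h at 37 C. Viability was read in the same well by CellTiter-Fluor.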
Experiment [9] in a line: qHTS assay to identify small molecule antagonists of the estrogen receptor alpha (ER-alpha) signaling pathway - cell viability counter screen (AID 743074; calls by dose curve; further: nearly all actives have a fitted effect of over 45% in size).
Experiment [10] can be described thus: qHTS assay to identify small molecule antagonists of the estrogen receptor alpha (ER-alpha) signaling pathway using the BG1 cell line - cell viability counter screen (AID 743081).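 Further: compound given together with 17beta-estradiol as the ER stimulus; series mostly up to about 70 µM; nearly all actives have a fitted effect of over 45% in size.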
In a further experiment the target is Aromatase (Homo sapiens) (UniProt P11511). The experiment in a line: qHTS assay to identify aromatase inhibitors (AID 743083). Further: series mostly up to about 70 µM; nearly all actives have a fitted effect of over 55% in size.
Experiment [11] can be described thus: qHTS assay to identify aromatase inhibitors - cell viability counter screen (AID 743084).
In experiment [12] the test system is thyroid hormone receptor (rat, GH3 cells). The experiment is described as follows: qHTS assay to identify small molecule agonists of the thyroid receptor (TR) signaling pathway (AID 743066; calls by dose curve).
The target in experiment [13] is Estrogen receptor (Homo sapiens) (UniProt P03372). The experiment in a line: qHTS assay to identify small molecule antagonists of the estrogen receptor alpha (ER-alpha) signaling pathway (AID 743069; active means well fitted curve in the direction sought with a large enough effect in the signal ratio in the repeat runs, not every such curve was filed as active; the % refers to the signal ratio). In outline:
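Fluorescence intensity from a beta-lactamase FRET substrate served as the read-out. Cells: HEK293 with stably integrated ER-alpha-UAS-bla reporter. Agonist 17beta-estradiol was co-added with compounds; incubation 18 hr at 37C, substrate 2 hr at room temperature.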

Experiment [14] shares this target. The experiment in a line: qHTS assay to identify small molecule agonists of the estrogen receptor alpha (ER-alpha) signaling pathway (AID 743075; calls by dose curve).
Experiment [15] shares this target. The experiment in a line: qHTS assay to identify small molecule agonists of the estrogen receptor alpha (ER-alpha) signaling pathway using the BG1 cell line (AID 743079). Further: nearly all actives have a fitted effect of over 20% in size. Further: potency means the concentration at half of the fitted maximal effect.
Experiment [16] in a line: qHTS assay to identify small molecule antagonists of the estrogen receptor alpha (ER-alpha) signaling pathway using the BG1 cell line (AID 743080; calls by dose curve;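 further: BG1 cells stimulated with 17beta-estradiol alongside compound; series mostly up to about 70 µM; nearly all actives have a fitted effect of over 25% in size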). The essentials: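 After 5 days in phenol-red-free 10% charcoal-stripped FBS medium, BG1-Luc-4E2 cells were seeded, left 24 h at 37 C, co-treated with compounds and 17beta-estradiol for 21.5 h, then assayed for viability and luciferase.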

Chain of Aromatase (Homo sapiens) (P11511 whole entry, looked up): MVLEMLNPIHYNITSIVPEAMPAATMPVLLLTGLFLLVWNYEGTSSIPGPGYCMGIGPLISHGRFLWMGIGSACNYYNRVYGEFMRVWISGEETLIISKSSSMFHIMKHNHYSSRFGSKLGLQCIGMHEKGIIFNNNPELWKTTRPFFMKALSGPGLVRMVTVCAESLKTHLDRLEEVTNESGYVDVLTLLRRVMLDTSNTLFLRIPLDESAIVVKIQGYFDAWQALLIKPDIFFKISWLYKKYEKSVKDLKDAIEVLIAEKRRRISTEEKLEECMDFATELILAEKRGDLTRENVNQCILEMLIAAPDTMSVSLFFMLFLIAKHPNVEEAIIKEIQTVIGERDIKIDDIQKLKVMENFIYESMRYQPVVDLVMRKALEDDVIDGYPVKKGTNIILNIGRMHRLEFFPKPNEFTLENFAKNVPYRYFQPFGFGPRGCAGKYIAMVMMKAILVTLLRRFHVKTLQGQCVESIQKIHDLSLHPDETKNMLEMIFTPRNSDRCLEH
Chain of Estrogen receptor (Homo sapiens) (P03372 whole entry, looked up): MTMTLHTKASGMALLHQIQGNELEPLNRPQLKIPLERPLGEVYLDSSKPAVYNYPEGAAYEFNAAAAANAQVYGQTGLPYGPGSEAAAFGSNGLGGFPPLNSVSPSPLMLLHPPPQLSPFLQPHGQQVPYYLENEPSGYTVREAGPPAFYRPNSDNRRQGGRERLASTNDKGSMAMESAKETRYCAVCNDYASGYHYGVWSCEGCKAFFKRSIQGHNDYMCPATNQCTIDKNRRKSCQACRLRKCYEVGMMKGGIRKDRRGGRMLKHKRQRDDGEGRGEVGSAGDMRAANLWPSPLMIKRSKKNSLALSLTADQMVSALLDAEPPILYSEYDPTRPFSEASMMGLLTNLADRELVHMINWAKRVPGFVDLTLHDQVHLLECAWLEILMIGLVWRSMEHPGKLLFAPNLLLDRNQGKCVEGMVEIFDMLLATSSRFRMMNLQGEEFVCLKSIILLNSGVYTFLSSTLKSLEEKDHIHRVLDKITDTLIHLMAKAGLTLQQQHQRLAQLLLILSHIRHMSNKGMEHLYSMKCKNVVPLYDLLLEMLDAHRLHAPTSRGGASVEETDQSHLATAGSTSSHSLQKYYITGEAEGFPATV

For `NO`, the compound was classed as inactive (in [1]; in experiment [5]; in experiment [10]; with Aromatase (Homo sapiens)). Also, the Potency result in experiment [2], in experiment [3], in [4], in [6], in experiment [7] and in experiment [8] was “inactive” throughout. Besides, the Potency result in experiment [9] and in experiment [11] was “inactive” throughout.
Take `CCCCCCCCCCCCSC`: the call (in [1]; in experiment [5]; in [12]; in experiment [10]; with Aromatase (Homo sapiens)) was inactive. The Potency entry in [2], in experiment [4], in experiment [6], in [7], in experiment [8] and in [9] was “inactive” throughout. Further, the Potency entry in [11] was “inactive”. The Potency in [3] was 61.1 µM (active).
As to `CC(C#N)(CCC(=O)O)N=NC(C)(C#N)CCC(=O)O` (stereo unspecified), the compound was classed as inactive (in [1]; in experiment [5]; in [10]; with Aromatase (Homo sapiens)). Further, the Potency result in experiment [2], in experiment [3], in experiment [4], in experiment [6], in experiment [7] and in experiment [8] was “inactive” throughout. In addition, the Potency result in experiment [9] and in [11] was “inactive” throughout.
`N[C@H](C(=O)O)[C@@H](O)c1ccc(O)c(O)c1`: the compound was classed as inactive (in experiment [1]; in [5]; in experiment [12]; in experiment [10]; in the experiment with Aromatase (Homo sapiens)). In addition, the results for the Potency in experiment [2], in experiment [3] and in [4] were 13.3 µM (active), 16.8 µM (active) and 21.1 µM (active), respectively. Besides, the Potency result in [6], in [13], in [9], in [14], in experiment [15] and in experiment [16] was “inactive” in each case. In addition, the Potency entry in experiment [11] was “inactive”.
As to `CN1CCN(c2cc3c(nn2)Oc2ccccc2N3C)CC1`, the result (in experiment [1]; in [5]; in [12]; in experiment [10]; with Aromatase (Homo sapiens)) was inactive. Moreover, the Potency entry in [2], in experiment [3], in experiment [4], in [6], in experiment [7] and in experiment [8] was “inactive” each time. Further, the Potency result in [9] and in [11] was “inactive” throughout.
With `N[C@@H](CCC(=O)O)C(=O)O`, the call (in [1]; in experiment [5]; in experiment [12]; in experiment [10]; with Aromatase (Homo sapiens)) was inactive. Also, the Potency entry in [2], in experiment [3], in experiment [4], in experiment [6], in experiment [7] and in experiment [13] was “inactive” each time. The Potency entry in [9], in experiment [14], in experiment [15] and in experiment [11] was “inactive” in each case.
Consider `CN(C)C(=O)Oc1ccc[n+](C)c1`, for which the result (in [1]; in [5]; in experiment [10]; with Aromatase (Homo sapiens)) was inactive. Moreover, the Potency result in experiment [2], in experiment [3], in [4], in experiment [6], in [13] and in experiment [9] was “inactive” in each case. Also, the Potency entry in [14], in experiment [16] and in [11] was “inactive” in each case. For the same compound, the Potency in [15] is 26.6 µM (active).
As to `c1ccc(Cc2ccccc2)cc1`, the result (in experiment [1]; in experiment [12]; in experiment [10]; in the experiment with Aromatase (Homo sapiens)) was inactive. The Potency result in experiment [2], in experiment [3], in experiment [4], in [6], in experiment [7] and in [8] was “inactive” each time. Moreover, the Potency result in experiment [13], in experiment [9], in experiment [14], in experiment [15], in [16] and in experiment [11] was “inactive” throughout.
As to `NC(=O)Cc1cccc2ccccc12`, the call (in experiment [1]; in experiment [5]; in experiment [10]; in the experiment with Aromatase (Homo sapiens)) was inactive. Also, the Potency entry in experiment [2], in experiment [3], in [4], in [6], in experiment [7] and in [9] was “inactive” throughout. The Potency entry in experiment [11] is “inactive”.
As to `Cc1cccc(C)c1NC(=O)CC12CCCN1CCC2`, the result (in experiment [1]; in experiment [12]; in experiment [10]; with Aromatase (Homo sapiens)) was inactive. The Potency result in experiment [2], in experiment [3], in experiment [4], in [6], in [7] and in experiment [8] was “inactive” in each case. Also, the Potency entry in experiment [13], in experiment [9], in [14], in experiment [15] and in [11] was “inactive” each time.
As for `Clc1cc(Cl)cc(Cl)c1`, the compound was classed as inactive (in [1]; in experiment [5]; in experiment [10]; with Aromatase (Homo sapiens)). The Potency result in experiment [2], in [3], in experiment [4], in experiment [6], in experiment [7] and in experiment [13] was “inactive” each time. Besides, the Potency result in [9], in experiment [14], in experiment [15], in experiment [16] and in [11] was “inactive” throughout.
Consider `NCCCC(N)(C(=O)O)C(F)F` (stereo unspecified), for which the compound was called inactive in [1], in [5], in experiment [12] and in [10]. In addition, the Potency entry in [2], in [3], in experiment [4], in experiment [6], in experiment [7] and in experiment [9] was “inactive” in each case.
Regarding `CC(C)(C)C(=O)c1ccccc1`, the call (in [1]; in experiment [5]; in experiment [12]; in experiment [10]; with Aromatase (Homo sapiens)) was inactive. For the same compound, the Potency entry in experiment [2], in experiment [3], in experiment [4], in experiment [6], in experiment [8] and in experiment [13] was “inactive” in each case. Besides, the Potency entry in experiment [9], in experiment [16] and in experiment [11] was “inactive” each time. In addition, the Potency in experiment [15] is 61.1 µM (active).
